Screens as filed in PubChem BioAssay.
miR122 inh – activators of miR-122 sensor in Huh7 cells; actives 0.14% (n = 340,000); activation, % at 12.5 µM; Huh7 psiCHECK-miR122 Renilla luciferase sensor, 48 h;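 active means mean activation of 30% or more, with every replicate also reaching 30%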;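 further: higher luciferase signal means stronger suppression of miR-122 activity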
A number is an active result; 0 = inactive. This is one part of a sample in which hits are shown more often than they occur.

SMILES | miR122 inh
C[C@@H]1O[C@@H](O[C@H]2C[C@@H](O)[C@]3(CO)[C@H]4[C@H](O)C[C@]5(C)[C@@H](C6COC(=O)C6)CC[C@]5(O)[C@@H]4CC[C@]3(O)C2)[C@H](O)[C@H](O)[C@H]1O (stereo partly drawn) | 0
COc1ccc(-c2ccc3c(c2)CN(C(=S)NCCc2ccccc2)Cc2cnnn2-3)cc1 | 0
O=P(Nc1ccccc1)(Nc1ccccc1)Oc1ccc(Cl)cc1 | 0
CC(=O)OC1(Cc2ccccc2)CN2CCC1c1ccccc12 (stereo not drawn) | 35.9
O=C1NC(=O)N(CCC2=CCCCC2)C(=O)/C1=C\c1cccs1 | 32.7
Cc1ccc(C(=O)Nc2ccc(Cl)cc2C(=O)c2ccccc2)cc1 | 0
